D2 antagonist – antagonizes the human D2 dopamine receptor; HEK293 TREx D2 cells, calcium flux, dopamine EC80; hit rate 2% among 340,000; inhibition, % at 10 µM; in the data active = inhibition above about 30%; inactive = below that, where a call was filed; also: 0% is about no effect
Target sequence (P14416 whole entry, looked up): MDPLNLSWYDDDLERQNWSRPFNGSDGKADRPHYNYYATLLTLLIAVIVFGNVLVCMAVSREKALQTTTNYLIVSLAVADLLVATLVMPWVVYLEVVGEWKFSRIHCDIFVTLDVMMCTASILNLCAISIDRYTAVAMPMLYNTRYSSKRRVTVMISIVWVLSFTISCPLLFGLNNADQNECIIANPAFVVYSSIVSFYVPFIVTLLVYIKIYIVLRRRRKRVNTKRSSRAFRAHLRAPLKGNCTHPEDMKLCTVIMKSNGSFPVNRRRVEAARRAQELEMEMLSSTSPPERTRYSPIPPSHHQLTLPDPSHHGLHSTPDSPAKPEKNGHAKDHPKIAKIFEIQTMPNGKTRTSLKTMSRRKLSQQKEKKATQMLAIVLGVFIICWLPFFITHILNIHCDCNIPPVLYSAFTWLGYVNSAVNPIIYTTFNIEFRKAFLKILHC
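Dopamine at EC80 is the agonist stimulus; test compounds precede it by 180 s. Calcium flux read kinetically in a force-coupled, inducible HEK293 T-REx D2 cell line.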
D2 PAM-1 – human D2 receptor positive allosteric modulation; P14416; DiscoveRx D2 beta-arrestin cells, luminescence, 90 min; 100% = 57 uM dopamine signal; potentiation, % (no concentration beside the values); hit rate 0.23% among 360,000; AID 624464; in the data active = potentiation above about 50%; inconclusive = mostly about 30% to 49%
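D2 cells co-treated with compound plus 50 nM dopamine (EC20) for 90 min at 37 deg C to detect potentiation. Beta-arrestin recruitment was read as enzyme-fragment luminescence after 1 h at ambient temperature. Full response was set by 57 uM dopamine.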
D2 ag-1 – D2 dopamine receptor (human) agonism; P14416; HEK293 T-REx D2 cells, calcium flux agonist mode; activation, % at 2 µM; hit rate 0.53% among 340,000; AID 485358;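 active = activation over 3 SD above normal in the single-dose calcium agonist read, cut at about 30% in these data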; also: 0% is about no effect
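Calcium-flux readout, 1 cycle/sec over 180 s following compound pin transfer, in inducible HEK293 Trex D2 cells (force-coupled); dopamine controls included. Positive calcium responses during this window marked compounds as potential agonists.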
D2 PAM-2 – positively modulates the human D2 dopamine receptor allosterically; P14416; HEK293 T-REx D2, calcium flux, EC20 dopamine potentiation; potentiation, % at 10 µM; hit rate 0.34% among 340,000; AID 485347;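 active = potentiation over 3 SD above the plate norm, cut at about 30% in these data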; also: 0% is about no effect
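Potentiation of an EC20 dopamine calcium response is measured in a force-coupled, tetracycline-inducible Hek293 Trex D2 line. Compound-only kinetic reads over 180 s flag agonists before dopamine addition.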
D2 ag-2 – human D2 receptor agonism in beta-arrestin assay; P14416; DiscoveRx PathHunter D2 beta-arrestin, luminescence, 90 min; 100% = 57 uM dopamine signal; activation, % (concentration not given with the values); hit rate 0.084% among 360,000; AID 624465; in the data active = activation above about 40%; inconclusive = between about 15% and that limit
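Agonist mode: compounds alone added to overnight-plated D2 PathHunter cells for 90 min at 37 C, with 57 uM final dopamine (EC100) defining full response. Beta-arrestin recruitment detected by chemiluminescent reagent, read after 1 h at ambient temperature.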
D3 ag – activates human D3 dopamine receptor beta-arrestin recruitment | shares compounds with D2 ag-1 | Potency, µM (series often up to 76.9 µM), without a hit: top-dose activation, most hits filed as activators | DiscoveRx D3 beta-arrestin cells, luminescence, 90 min | hit rate 4% among 2,300 | AID 720506;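 also: potency is read from the fitted curve at half-maximal effect; 100% = dopamine control response; nearly all actives have a fitted effect of over 70% in size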
D2 ag-3 – activates human D2 dopamine receptor in D3 counterscreen | shares compounds with D2 ag-1 | DiscoveRx PathHunter D2 beta-arrestin, luminescence, 90 min; response scale: percent relative to full dopamine signal | Potency, µM (highest dose often 76.9 µM), inactives show at the top dose activation, actives largely listed as activators | hit rate 5.9% among 2,300 | AID 720507; also: potency is read from the fitted curve at half-maximal effect; % of control where 0% means no effect; nearly all actives have a fitted effect of over 70% in size
An asterisk follows results filed as active; ? = inconclusive; . = no result given. This is a sample that favours compounds with a hit; in the whole collection about 2.4% have one here. Unless noted, calls follow the shape of the dose curve; as a rule, active = well fitted activation curve with a large enough effect; inconclusive = small, poorly fitted or top-dose-only effect; inactive = flat fitted curve, though single readings scatter.

SMILES	D2 antagonist	D2 PAM-1	D2 ag-1	D2 PAM-2	D2 ag-2	D3 ag	D2 ag-3
Cc1ccccc1CN1CCN(C(=O)c2ccco2)CC1	70*	26	81*	-28	47*	?	20µM*
c1ccc2c(c1)CCN(Cc1nnnn1Cc1ccc3c(c1)OCO3)C2	24	16	68*	-24	?	2%	?
Cc1ccccc1NC(=O)Cc1nc(COC(=O)COc2ccccc2C(C)C)cs1	29	-1	2	5	-3	.	.
Cc1c(-c2csc(N)n2)cnn1C	26	12	10	2	?	11µM*	22%
Cc1ncoc1C(=O)N1CCCC(N2CCN(c3ccccc3F)CC2)C1 (stereo not drawn)	1	-26	36*	-12	-3	-14%	-2%
CCOc1ccccc1NC(=O)c1cc2c(=O)n(Cc3cccnc3)ccc2nc1C	.	.	0	3	.	.	.
O=C(c1cccs1)N(Cc1ccco1)C1CCS(=O)(=O)C1 (stereo not drawn)	41*	21	58*	-20	?	17%	25%
COc1cc(C(=O)N2CCN(S(=O)(=O)c3ccc(C)cc3)CC2)ccc1OCC(=O)N1CCOCC1	.	-2	.	.	-3	.	.
c1ccc(CN2CCN(c3ncccn3)CC2)nc1	37*	.	48*	-22	.	.	.
Cc1ccccc1-c1csc(C(C)(O)c2ccc(F)c(F)c2)n1 (stereo not drawn)	.	-8	.	.	-3	.	.
Cc1ccc(C)c(NC(=O)c2cc(C)nc3ccccc23)c1	-2	13	-2	1	0	.	.
Cc1cc(C)c(NC(N)=S)c(C)c1	6	-4	0	-1	-5	0%	-4%
Cc1ccccc1CC(=O)N1CCCc2ccccc21	-1	-1	0	2	-4	.	.
CC(=O)N1c2ccc(S(=O)(=O)N3CCC(C(=O)Nc4ncccc4C)CC3)cc2CC1C (stereo not drawn)	5	-5	27	-8	1	-8%	-5%
COc1cccc(C2CC(=O)Nc3cc4c(cc32)CCC4)c1 (stereo not drawn)	10	-4	-1	13	-7	23%	10%
O=C(CSc1nnc(-c2ccccc2F)n1C1CCCCC1)Nc1cc(C(=O)O)ccc1Cl	.	-2	.	.	3	.	.
Nc1cccc(C#Cc2ccc3c(=O)c4ccccc4oc3c2)c1	4	-9	-1	7	-1	0%	0%
CCOc1ccccc1NC(=O)CCCNC(=O)c1ccc(Cl)cc1	-5	-15	-1	-6	-3	.	.
Oc1ccc(N2CCN(Cc3ccc(OCCCN4CCCCC4)cc3)CC2)cc1	91*	5	72*	-29	47*	?	4.5µM*
O=C(c1ccc(OCC2CCCO2)cc1)N1CCN(S(=O)(=O)c2cccc(F)c2)CC1 (stereo not drawn)	12	14	0	2	-3	-2%	2%
Cc1cc(=O)oc(C)c1C(=O)N1CCN(Cc2ccc3c(c2)OCO3)CC1	16	-10	0	7	4	2%	16%
O=C(O)c1ccc(NS(=O)(=O)c2ccc3c(c2)C(=O)c2ccccc2C3=O)cc1	-8	29	0	2	3	.	.
COc1ccc(OC)c(/C=C2/Sc3ccccc3C2=O)c1	7	16	34*	-3	0	.	.
COc1ccc2ccccc2c1CN1CCN(C(=O)c2ccco2)CC1	89*	26	69*	-27	58*	?	25µM*
CCOc1ccccc1N1CCN(Cc2c(C)n(C)n(-c3ccccc3)c2=O)CC1	85*	-7	31*	-25	-3	-10%	1%
Cc1cc(NC(=O)C(=O)NCCN2CCN(C(=O)c3cccs3)CC2)ccc1Br	27	-21	22	-10	0	28%	6%
Cc1cc(C(=O)N2CCN(c3ccccc3Cl)CC2)c(C)o1	.	-7	.	.	-1	.	.

Compound activity deposited in PubChem BioAssay by National Center for Advancing Translational Sciences (NCATS).
